LmPK inh: inhibitors of Leishmania mexicana pyruvate kinase | Q27686 | purified LmPK, Kinase-Glo ATP luminescence, 1 h | Potency, µM (doses to about 57.5 µM), inactives show at the top dose activity change, negative = inhibition, actives largely listed as inhibitors | 290,000 tested, 0.37% active | AID 1721; also: potency is read from the fitted curve at half-maximal effect; % is scaled to controls: 0 for no effect and ±100 for the full control effect
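Purified LmPK (0.1 nM) converted ADP (0.1 mM) to ATP with PEP (0.5 mM) in imidazole buffer pH 7.2 with KCl and MgCl2, 1 h at room temperature. ATP was read by Kinase-Glo luminescence; data normalized to uninhibited and no-enzyme controls.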
Sm TGR block: blocks Schistosoma mansoni thioredoxin glutathione reductase. Q962Y6. purified TGR, DTNB reduction, TNB absorbance 405 nm. Potency, µM (titrated, usually from 114 µM), for inactives: at the highest dose activity change, negative = inhibition, most hits filed as inhibitors. 360,000 tested, 3% active. AID 485364; also: potency is read from the fitted curve at half-maximal effect; % is scaled to controls: 0 for no effect and ±100 for the full control effect; nearly all actives have a fitted effect of over 60% in size
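TGR 20 nM + NADPH 100 uM (dispensed conc.), cpd preinc 15 min RT; start with NADPH (500 uM addition) then DTNB (15 mM addition). Kinetic TNB absorbance, 405 nm filter. Four-parameter Hill fit across titration.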
Cycloheximide cs: counter-screen hit for Shiga toxin inhibitors, cycloheximide. cell reporter, cycloheximide protein synthesis inhibition counterscreen. max response, %. 300,000 tested, 12% active. AID 2314; in the data active = max response mostly above about 13%, no sharp cut-off; inactive = mostly below about 14%; also: read at 38.3 µM for the half of the compounds with a filed dose; 0% is about no effect
Giardia FBPA inh: blocks Giardia fructose-bisphosphate aldolase activity; purified Giardia FBPA; Potency, µM (top dose mostly 59.6 µM), for the others: at the highest dose activity, negative = inhibition, hits mostly inhibitors; 290,000 tested, 0.71% active; AID 2451; also: potency is read from the fitted curve at half-maximal effect; % is scaled to controls: 0 for no effect and ±100 for the full control effect; nearly all actives have a fitted effect of over 55% in size
Target sequence (A8B2U2 whole entry, looked up): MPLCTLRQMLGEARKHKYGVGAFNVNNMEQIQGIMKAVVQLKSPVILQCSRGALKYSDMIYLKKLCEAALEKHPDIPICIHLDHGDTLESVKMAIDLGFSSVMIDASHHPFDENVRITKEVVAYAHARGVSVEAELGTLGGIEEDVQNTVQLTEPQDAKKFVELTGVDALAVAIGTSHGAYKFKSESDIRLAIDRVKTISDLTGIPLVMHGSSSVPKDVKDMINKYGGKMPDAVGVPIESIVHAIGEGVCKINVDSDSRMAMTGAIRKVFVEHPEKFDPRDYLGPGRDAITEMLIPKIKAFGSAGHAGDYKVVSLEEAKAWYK
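Giardia FBPA (40 nM reagent) was preincubated 10 min at RT with compound (up to 57.5 uM final), then substrate plus GAPDH/TPI/NAD/arsenate coupling system with diaphorase/resazurin was added; resorufin fluorescence (525/598 nm) was read after 20 min.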
Shiga inhibitor: inhibitors of Shiga toxin in Vero cells. inhibition, % at 38.7 µM. Vero cells, Shiga toxin protein synthesis inhibition reporter. 290,000 tested, 9.2% active. AID 2315; in the data active = inhibition mostly above about 28%, no sharp cut-off; inactive = mostly below about 43%; also: 0% is about no effect
Tb PYK inh: inhibitors of Trypanosoma brucei pyruvate kinase; Q57TT1; TbPYK enzyme, Kinase-Glo Plus ATP luminescence, 45 min; Potency, µM (series often up to 76.8 µM), inactives show top-dose activity, negative = inhibition, usual class: inhibitors; 410,000 tested, 0.12% active; AID 624173; also: potency is read from the fitted curve at half-maximal effect; % is scaled to controls: 0 for no effect and ±100 for the full control effect; nearly all actives have a fitted effect of over 50% in size
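Quantitative HTS: titrated library compounds versus trypanosomal pyruvate kinase in TEA buffer (pH 7.2) containing KCl, MgCl2, BSA and Tween-20. Reactions were initiated with ADP, 130 uM final. Kinase-Glo Plus luminescence was read after 45 min at RT.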
LmPK inh confirm: Inhibits Leishmania mexicana pyruvate kinase, confirmation; shares compounds with LmPK inh; purified LmPK, Kinase-Glo ATP luminescence, 1 h; Potency, µM (series often up to 57.5 µM), without a hit: top-dose activity change, negative = inhibition, hits mostly inhibitors; 150 tested, 40% active;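 active = compounds giving a full or partial concentration-response curve, as inhibitors or activators; inconclusive = weak, top-dose-only or unclear curve responses; inactive = no response at any tested dose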
An asterisk follows results filed as active. The sample as a whole holds a higher share of hits than the screen did. Unless noted, calls follow the shape of the dose curve; as a rule, active = well fitted curve in the direction sought with a large enough effect; inconclusive = small, poorly fitted or top-dose-only effect, or another doubt; inactive = no such curve, though single readings can be large; an effect the other way counts as inactive or inconclusive.

`C/C(=N/NC(=O)c1ccc(Cl)s1)c1ccc(NC(=O)COc2ccc(Cl)cc2)cc1` gave LmPK inh 1.5%, Sm TGR block -3.5%, Cycloheximide cs 14.7, Giardia FBPA inh -5.0%, Shiga inhibitor -4.8 and Tb PYK inh 2.2%.
For CCOc1ccc(CCNC(=O)CN2C(=O)COc3ccc(S(=O)(=O)N4CCC(C)CC4)cc32)cc1 the results were Sm TGR block -3.7% and Tb PYK inh -5.2%.
COC(=O)COc1ccc(/C=C2/SC(=O)N(CC(=O)N3CCCC3)C2=O)cc1Br was read as LmPK inh -5.4%, Sm TGR block 2.5%, Cycloheximide cs 1.5, Giardia FBPA inh 5.4%, Shiga inhibitor -18.5, Tb PYK inh 0.4% and LmPK inh confirm 4.2%.
Screening CC(Oc1ccccc1)C(=O)N1CCN(c2ncccn2)CC1 (stereo not drawn) returned Sm TGR block -4.2% and Tb PYK inh -3.8%.
COc1ccc(-c2nc(-c3ccccn3)no2)cc1 was read as LmPK inh 1.58µM*, Sm TGR block 3.1%, Cycloheximide cs -8.9, Giardia FBPA inh -1.6%, Shiga inhibitor -18.7, Tb PYK inh inconclusive and LmPK inh confirm 6.51µM*.
`c1c2c(cc3sc(N4CCCCC4)nc13)OCO2` gave LmPK inh 7.08µM*, Sm TGR block -9.4%, Cycloheximide cs 21.0, Giardia FBPA inh -10.5%, Shiga inhibitor 25.0, Tb PYK inh inconclusive and LmPK inh confirm 18.3µM*.
For CCOc1ccccc1NC(=O)CCS(=O)(=O)c1cccc2nonc12 the results were LmPK inh -0.5%, Sm TGR block inconclusive, Cycloheximide cs -2.4, Giardia FBPA inh -0.2%, Shiga inhibitor -16.6 and Tb PYK inh -1.1%.
COC(=O)CSc1ccc2nnc(-c3ccc(F)cc3)n2n1 was read as LmPK inh 1.6%, Sm TGR block 8.5%, Cycloheximide cs -1.3, Giardia FBPA inh 2.7%, Shiga inhibitor -9.3, Tb PYK inh -21.3% and LmPK inh confirm 0.2%.
CCOc1cc(C(=O)NCc2ccc3c(c2)CCN3C(=O)CC)cc(OCC)c1OCC was read as Sm TGR block 3.2% and Tb PYK inh -2.0%.
For COCCNC(=O)c1cc2ncc(Br)cn2n1 the results were LmPK inh -3.4%, Sm TGR block -8.0%, Cycloheximide cs 6.8, Giardia FBPA inh 7.7%, Shiga inhibitor 18.1 and Tb PYK inh 1.5%.
For CCO/C=C1/C(=O)N(c2ccc(OC)cc2)C(=O)c2ccccc21 the results were LmPK inh -0.2%, Sm TGR block -31.7%, Cycloheximide cs 8.8, Giardia FBPA inh -7.5%, Shiga inhibitor -6.1 and Tb PYK inh 3.2%.
O=c1c2ccccc2sn1-c1cc(S(=O)(=O)N2CCOCC2)ccc1N1CCCC1 was read as LmPK inh 8.91µM*, Sm TGR block inconclusive, Cycloheximide cs 5.8, Giardia FBPA inh inconclusive, Shiga inhibitor 20.8, Tb PYK inh inconclusive and LmPK inh confirm inconclusive.
S=c1nc[nH]c2c1ncn2-c1ccccc1 was read as Tb PYK inh -0.4%.
Screening CCOc1cc(CNc2ncnc3nc[nH]c23)ccc1OC returned LmPK inh -2.2%, Sm TGR block -3.2%, Cycloheximide cs -2.3, Giardia FBPA inh -3.1%, Shiga inhibitor -5.3 and Tb PYK inh -4.7%.
For Cc1cc(NC(=O)c2ccccc2)ncc1NC(=O)c1ccco1 the results were LmPK inh 14.1µM*, Sm TGR block 22.4µM*, Cycloheximide cs 18.0*, Giardia FBPA inh inconclusive, Shiga inhibitor 87.4*, Tb PYK inh inconclusive and LmPK inh confirm 16.3µM*.
Cc1nc2cc(-c3ccccc3)sc2c(=O)n1N was read as LmPK inh 2.24µM*, Sm TGR block 5.6%, Cycloheximide cs -14.1, Giardia FBPA inh 0.0%, Shiga inhibitor -28.0, Tb PYK inh 10µM* and LmPK inh confirm 4.61µM*.
Screening CCOc1ccc(N2CC(c3nc4ccccc4n3CCCOc3ccccc3OC)CC2=O)cc1 (stereo not drawn) returned Sm TGR block 0.7% and Tb PYK inh -0.8%.
`CCOC(=O)Cn1nc(N2CCN(c3ccc(F)cc3)CC2)ccc1=O` gave Sm TGR block 5.7% and Tb PYK inh 1.5%.
For COC(=O)c1n[nH]nc1-c1ccccc1 the results were LmPK inh -2.5%, Sm TGR block 8.8%, Cycloheximide cs 7.8, Giardia FBPA inh inconclusive, Shiga inhibitor -3.8 and Tb PYK inh -2.1%.
For COc1cc2[nH]c(=O)n3nc(-c4ccccc4)nc3c2cc1OC the results were LmPK inh -0.5%, Sm TGR block -1.2%, Cycloheximide cs -1.2, Giardia FBPA inh -8.4%, Shiga inhibitor 8.8 and Tb PYK inh 4.8%.
Screening Cc1ccc(C(=O)/C=C/C(=O)c2ccc(C)cc2)cc1 returned LmPK inh 3.98µM*, Sm TGR block 2.24µM*, Cycloheximide cs 15.5, Giardia FBPA inh -0.6%, Shiga inhibitor 41.2, Tb PYK inh inconclusive and LmPK inh confirm inconclusive.
`CCn1c(SCC(=O)Nc2sc3c(c2C#N)CCC(C(C)(C)C)C3)nnc1-c1ccco1` (stereo not drawn) gave LmPK inh 4.5%, Sm TGR block -15.3%, Cycloheximide cs 0.2, Giardia FBPA inh 1.2%, Shiga inhibitor -5.1, Tb PYK inh 3.3% and LmPK inh confirm 6.8%.
Screening COc1ccc(C(=O)N=c2nc3ccccn3s2)cc1 returned LmPK inh inconclusive, Sm TGR block -2.2%, Cycloheximide cs 37.6*, Giardia FBPA inh -4.1%, Shiga inhibitor 74.4, Tb PYK inh -9.9% and LmPK inh confirm 16.3µM*.
